Source: PubChem (Bradner/Qi Labs at DFCI)
The entries come from a sample that favours hits as a whole.
CBX7 AlphaScr: CBX7 chromodomain binding inhibitors, primary screen, biochemical, AlphaScreen. AlphaScreen His6-CBX7 / biotin-H3K27me3 peptide binding; hits give low values. normalised signal (fraction of DMSO) (no concentration beside the values). hit rate 1.1% among 66,000; in the data active = normalised signal below about 0.5
Target sequence (O95931 whole entry, looked up): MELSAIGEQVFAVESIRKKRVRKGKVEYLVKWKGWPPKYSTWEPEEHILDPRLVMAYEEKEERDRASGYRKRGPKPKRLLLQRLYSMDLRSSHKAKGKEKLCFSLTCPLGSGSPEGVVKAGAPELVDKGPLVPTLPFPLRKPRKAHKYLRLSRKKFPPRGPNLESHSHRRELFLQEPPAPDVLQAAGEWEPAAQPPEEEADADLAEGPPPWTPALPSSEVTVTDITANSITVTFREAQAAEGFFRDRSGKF
Numbers stand for hits; . = inactive.

SMILES	CBX7 AlphaScr
COC(=O)c1c[nH]n2c(NC3CCCC3)c(-c3ccc(C)cc3)nc12	.
Cc1ccc(NC(=O)c2cc(Cl)ccc2NC(=O)c2ccccc2)cc1	.
COC(=O)Cc1nc(NCc2ccccc2)c2c(C)c(C)sc2n1	.
CCCCCCCNC(=O)CC(C(=O)N1CCc2ccccc21)n1ccnc1 (centres undefined)	.
COc1ccc(N(C)S(=O)(=O)c2ccc3c(c2)CCN3C(=O)C2CC2)cc1	.
Cc1c(C)n(C)c2ccc(C(=O)Nc3nc4ccccc4n3Cc3ccccc3)cc12	.
CC(NC(=O)CCCN1C(=O)CSc2ncccc21)C12CC3CC(CC(C3)C1)C2 (centres undefined)	.
COc1ccccc1Nc1nc(-c2sc(N)nc2C)cs1	0.37
Cc1nc(N)sc1-c1csc(Nc2ncccn2)n1	.
Cc1ccc(Cn2cc(CCC(=O)NCc3cccnc3)c3ccccc32)cc1	0.26
O=C(CC(C(=O)N1CCc2ccccc21)n1ccnc1)NCCN1CCCCCC1 (centres undefined)	0.336
Cc1ccc(Cl)cc1N1CCN(S(=O)(=O)c2ccc3c(c2)CCN3C(=O)C2CC2)CC1	.
CCN(CCCNC(=O)CC(C(=O)N1CCc2ccccc21)n1ccnc1)c1cccc(C)c1 (centres undefined)	0.225
CCCN(C(=O)CCc1nc(-c2ccccc2F)no1)c1ccc(OCC)cc1	.
Cc1ccn2c(NC3CCCCC3)c(-c3cccnc3)nc2c1	.
Cc1ccc(Nc2c(-c3ccc(N4CCOCC4)cc3)nc3ccccn23)cc1	.
COc1ccc(-c2cc(C(=O)Nc3cnn(Cc4ccccc4C)c3)no2)cc1	.
C=CCc1cc(C)ccc1OCC(O)CN1CCOCC1 (centres undefined)	.
CCOc1ccc(N2CC(C(=O)Nc3c(C)cc(C)cc3C)CC2=O)cc1 (centres undefined)	.
CCCCNC(=O)Cn1cnc2sc(C)c(S(=O)(=O)N3CC(C)CC(C)C3)c2c1=O (centres undefined)	.
O=C(CN1C(=O)CCSc2ccccc21)NCCN1CCOCC1	.
COCCN(CCOC)S(=O)(=O)c1ccc(C(=O)Nc2nnc(COC)o2)cc1	.
CCOc1ccc(NCc2nc3ccccc3n2CCOc2ccccc2)cc1	0.184
Cc1cc(C(=O)Nc2ccc(F)cc2F)n(-c2ccccc2)n1	.
O=C(CC(C(=O)N1CCc2ccccc21)n1ccnc1)NCCCN1CCOCC1 (centres undefined)	.
SMILES	CBX7 AlphaScr
COC(=O)c1ccc(OCC(O)Cn2cnc3cc(C)c(C)cc32)cc1 (centres undefined)	.
COc1ccc(-c2nc(-c3cccs3)c(-c3cccs3)[nH]2)cc1OC	0.446
CC(C)C(=O)NC(c1cccs1)c1cc(Cl)c2cccnc2c1O (centres undefined)	.
Cc1ccc(OCCn2cnc3cc(C)c(C)cc32)cc1	.
Cc1c(NC(=O)c2ncn[nH]2)cccc1-c1nc2ccccc2s1	0.18
COc1cc(OC)cc(-c2nnc(NC(=O)c3ccc(S(=O)(=O)N4CCOCC4)cc3)o2)c1	.
CC1CCN(c2nc(-c3ccccc3O)nc3ccccc23)CC1	.
O=C(NCCCN1CCOCC1)c1ccc2c(c1)NC(=O)C1CCCN21 (centres undefined)	.
Cc1ccc(OCCN2CCN(c3ncnc4scc(-c5ccccc5)c34)CC2)cc1	.
COc1ccc(-n2nnc3c(=O)n(Cc4ccc(C)cc4)cnc32)cc1	.
COc1ccc(N2CCN(C3CC(=O)N(c4cccc(Cl)c4)C3=O)CC2)cc1 (centres undefined)	.
COC(=O)c1c[nH]n2c(NC3CCCCCC3)c(-c3cccc(OC)c3)nc12	0.495
CC1CCN(S(=O)(=O)c2ccc3[nH]c(=O)cc(C(=O)NC4CCCC4)c3c2)CC1	.
Cc1cc(N2CCCCC2)nc2ccc(NC(=O)C3CCC(C)CC3)cc12 (centres undefined)	.
CC(C)CC(=O)NC(c1cccs1)c1ccc2cccnc2c1O (centres undefined)	0.1
O=C(Nc1nnc(C2CCCCC2)s1)c1ccc(Cl)cc1	.
O=C1Nc2ccccc2SC(c2ccccc2)C1O (centres undefined)	0.19
CC(=O)Nc1cccc(NC(=O)Cn2cnc3c(nnn3Cc3ccc(C)cc3)c2=O)c1	.
CN(c1ccccc1)S(=O)(=O)c1ccc(C(=O)Nc2nnc(C3CC3)o2)cc1	.
CCOCCCNC(=O)C1CCCN(c2nc3ccc(OCC)cc3s2)C1 (centres undefined)	.
Oc1ccc(-c2[nH]c(-c3cccc(Cl)c3)nc2-c2ccccc2)cc1	0.412
CCN(CCCNC(=O)c1cn(C2CCCCC2)c(=O)c2c1c1ccccc1n2C)Cc1ccccc1	.
COC(=O)c1c[nH]n2c(NC3CCCC3)c(-c3cccc(OC)c3)nc12	0.383
CC(=O)Nc1ccc(Nc2nc(-c3ccccn3)cs2)cc1	0.061
CCOc1ccc2nc(N3CCCC(C(=O)NCCCN4CCN(CC)CC4)C3)sc2c1 (centres undefined)	0.436
SMILES	CBX7 AlphaScr
COc1ccc(-c2nnc(NC(=O)c3ccc(S(=O)(=O)N(C)c4ccccc4)cc3)o2)cc1	.
FC(F)(F)C(F)(F)c1nnc2ccc(Cl)nn12	.
O=C(Nc1ccc2oc(-c3ccccc3Cl)nc2c1)c1ncn[nH]1	0.043
O=C(O)c1ccccc1OCC(O)Cn1cnc2ccccc21 (centres undefined)	.
Nc1n[nH]c(CC(=O)N(Cc2ccccc2)C2(C(=O)Nc3ccccc3)CCCCC2)n1	.
CCCCCOc1ccc(NC(=O)c2cccc(C(=O)OC)n2)cc1	.
COc1ccc(CSc2cccc3cccnc23)cc1[N+](=O)[O-]	.
CC(C)N(Cc1ccccc1)S(=O)(=O)c1ccc(C(=O)Nc2nnc(-c3cccs3)o2)cc1	.
Cc1cc(NC(=O)c2cc3ccccc3oc2=O)c2ccccc2n1	.
Cc1cc(C)n(-c2nc3ccccc3nc2Nc2ccc(C(C)C)cc2)n1	.
Cc1ccc(Nc2c(-c3ccc(N4CCOCC4)cc3)nc3cc(C)ccn23)cc1	.
O=C(Nc1cccc(C(F)(F)F)c1)c1cnc2ccccn2c1=O	.
COc1ccc(C(=O)Nc2nnc(-c3ccccc3)o2)cc1OC	.
Cc1ccc2nc3c(c(N)c2c1)CCN3c1ccccc1	.
CCCCN(CCCC)S(=O)(=O)c1ccc(C(=O)Nc2nnc(-c3ccccc3Cl)o2)cc1	.
Cc1cccc(N2CCN(C(=O)c3cc(-c4ccncc4)nc4ccccc34)CC2C)c1 (centres undefined)	0.41
Cc1cc(C)c2oc(-c3ccc(C)c(NC(=O)c4oc5ccccc5c4C)c3)nc2c1	.
O=C(NCc1cccnc1)C1c2ccccc2C(=O)N1CCc1ccc(Cl)cc1 (centres undefined)	.
Cc1ccc(Cl)c(OCC(O)Cn2cnc3ccccc32)c1 (centres undefined)	.
CCOc1ccc(Nc2nc(-c3ccccn3)cs2)cc1	0.018
Cc1cc2ncn(CC(O)COCC3CC=CCC3)c2cc1C (centres undefined)	.
CCn1cnc2cc(NCc3ccc(Cl)cc3)ccc21	.
c1ccc(-c2csc(Nc3cccc4ccccc34)n2)cc1	.
O=C(Nc1ccccc1-c1nc2ccccc2s1)c1cccc(F)c1	.
COC(=O)c1ccc(Nc2nc(N3CCN(C)CC3)c3ccccc3n2)cc1	.
SMILES	CBX7 AlphaScr
Fc1ccc(Nc2c3c(nc4ccc(Cl)cc24)CCCC3)c(F)c1	.
Cn1c(=O)c2cn(-c3ccc(F)cc3)cc2n(C)c1=O	.
O=C(Nc1cccc(Cl)c1)c1cn(-c2ccc(Cl)cc2)c(=O)c2ccccc12	.
Cc1ccc(C(NC(=O)C(C)C)c2cc(Cl)c3cccnc3c2O)cc1 (centres undefined)	.
O=C(O)CC(NCc1cccnc1)c1cccs1 (centres undefined)	.
CCOC(=O)c1c(C)n(-c2ccc(C)cc2)c2ccc(OCC(O)CNc3ccc(C(C)C)cc3)cc12 (centres undefined)	.
COc1cc(Nc2nc(C)c(C(C)=O)s2)c(OC)cc1Cl	.
